# Bioassay records as filed in PubChem BioAssay.
# This is a sample that favours compounds with a hit; in the whole collection about 6% have one here.
# PLK1 PBD inh = qHTS for Inhibitors of PLK1-PDB (polo-like kinase 1 - polo-box domain): Primary Screen; Serine/threonine-protein kinase PLK1 (Homo sapiens), P53350; Plk1 PBD binding of FITC phosphopeptide, fluorescence polarization; Potency, µM, inactives show max response, negative = inhibition, actives largely listed as inhibitors; actives 2.8% (n = 360,000); note: series mostly up to about 57 µM; nearly all actives have a fitted effect of over 65% in size
# Target sequence (P53350 whole entry, looked up, the tested form may be a part): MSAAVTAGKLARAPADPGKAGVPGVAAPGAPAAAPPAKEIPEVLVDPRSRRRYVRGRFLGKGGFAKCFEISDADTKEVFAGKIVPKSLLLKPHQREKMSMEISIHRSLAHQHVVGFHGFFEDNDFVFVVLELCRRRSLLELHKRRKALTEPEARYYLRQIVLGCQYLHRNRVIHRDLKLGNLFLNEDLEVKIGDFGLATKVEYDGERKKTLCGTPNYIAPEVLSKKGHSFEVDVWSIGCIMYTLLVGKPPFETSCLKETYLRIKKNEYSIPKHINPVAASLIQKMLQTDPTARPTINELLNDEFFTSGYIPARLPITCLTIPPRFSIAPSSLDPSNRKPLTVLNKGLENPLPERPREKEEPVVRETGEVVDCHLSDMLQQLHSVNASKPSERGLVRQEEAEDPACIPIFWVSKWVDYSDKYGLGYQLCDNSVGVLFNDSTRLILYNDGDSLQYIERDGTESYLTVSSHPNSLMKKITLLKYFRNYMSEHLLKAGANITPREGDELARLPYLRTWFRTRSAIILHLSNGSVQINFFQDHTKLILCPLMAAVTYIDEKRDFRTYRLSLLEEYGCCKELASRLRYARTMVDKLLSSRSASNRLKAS
# Tau fibril FP = qHTS for Inhibitors of Tau Fibril Formation, Fluorescence Polarization; Potency, µM (top dose mostly 57.7 µM), inactives show at the highest dose activity, negative = inhibition, most hits filed as inhibitors; actives 0.39% (n = 280,000); Microtubule-associated protein tau (Homo sapiens), P10636; AID 1468, 2008; K18 P301L tau heparin fibrillization, Alexa594 FP, 6 h; note: nearly all actives have a fitted effect of over 55% in size
# Target sequence (P10636 561-689 P618L limits assumed): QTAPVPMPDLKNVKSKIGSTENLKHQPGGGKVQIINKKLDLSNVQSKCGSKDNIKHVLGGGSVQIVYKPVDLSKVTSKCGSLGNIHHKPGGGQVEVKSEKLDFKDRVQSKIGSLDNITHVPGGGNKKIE
#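 Heparin (20 uM) drove fibril formation of recombinant tau K18 P301L, 15 uM unlabeled with 0.24 uM Alexa 594 label, for 6 hr at 37 C in 100 mM sodium acetate pH 7. Fluorescence polarization (555/632 nm) read 1 hr after 30 uM ThT.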
# Sfp inh = qHTS Assay for Inhibitors of Bacillus subtilis Sfp phosphopantetheinyl transferase (PPTase); actives 3.5% (n = 310,000); 4'-phosphopantetheinyl transferase ffp (Bacillus subtilis), Q9F4F7; Potency, µM, inactives show largest response in the series, negative = inhibition, hits mostly inhibitors; AID 1490, 2009; Biochemical Sfp PPTase activity, qHTS;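 note: the enzyme is Sfp with the accession as filed and its product quenches rhodamine fluorescence; 0% = enzyme reaction without inhibitor and -100% = no enzyme wells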
#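 Reaction rates are the 30-min fluorescence difference (ex 525, em 598 nm) in wells containing 15 nM Sfp, 5 uM rhodamine-CoA and 12.5 uM BHQ-2-YbbR at pH 7.6 with 10 mM MgCl2.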
# Tau fibril ThT = qHTS for Inhibitors of Tau Fibril Formation, Thioflavin T Binding | Potency, µM (highest dose often 57.4 µM), inactives show top-dose activity, negative = inhibition, usual class: inhibitors | actives 2.1% (n = 270,000) | recombinant tau K18 P301L, heparin-induced fibrillization, ThT fluorescence | Microtubule-associated protein tau (Homo sapiens), P10636; note: nearly all actives have a fitted effect of over 55% in size
#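 Tau K18 P301L fragment (15 uM unlabeled plus 0.24 uM Alexa 594-labeled) in 100 mM sodium acetate pH 7 with compound, fibrillization induced by 20 uM heparin for 6 hr at 37 C. Thioflavin T (30 uM) added, fluorescence read after 1 hr (ex 450, em 510 nm).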
# VDR inhibitor = Inhibitors of the vitamin D receptor (VDR): qHTS; Potency, µM, for inactives: max response, negative = inhibition, usual class: inhibitors; Vitamin D3 receptor (Homo sapiens), P11473; VDR-SRC2-3 peptide fluorescence polarization, 2 h; actives 0.93% (n = 400,000)
#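 VDR–SRC2-3 interaction, FP format. Cmpds 23 nl via pintool, brief spin, 2 h ambient incubation.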
# Tau fluor cs = Counterscreen qHTS for Inhibitors of Tau Fibril Formation, Fluorescence Polarization; tau K18 P301L (four-repeat tau fragment) Alexa594 fluorescence, heparin fibrillization; Potency, µM (top dose mostly 57.7 µM), without a hit: at the top dose activity change, negative = decrease; actives 0.93% (n = 280,000); AID 1463, 2008; note: nearly all actives have a fitted effect of over 55% in size
#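 Human K18 P301L tau (15 uM unlabeled plus 0.24 uM Alexa 594-labeled, final) in 100 mM sodium acetate pH 7 was mixed with compound and 20 uM heparin and incubated 6 hr at 37 C.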
# An asterisk follows results filed as active; u = inconclusive; x = no result shown; ! = repeats disagree; [ ] = remark or other dose. Calls come from the whole dose curve; as a rule, active = well fitted curve in the direction sought with a large enough effect; inconclusive = small, poorly fitted or top-dose-only effect, or another doubt; inactive = no such curve, though single readings can be large; an effect the other way counts as inactive or inconclusive. Unless noted, % is set by controls: 0 for no effect and ±100 for the full control effect; potency is the fitted concentration of half-maximal effect.
SMILES,PLK1 PBD inh,Tau fibril FP,Sfp inh,Tau fibril ThT,VDR inhibitor,Tau fluor cs
O=C(Nc1cccs1)Nc1c(F)cc(F)cc1Br,-12%,11%,u,6%,-16%,3%
Cc1cccc(-c2c3c(=O)n(C)c(=O)n(C)c3c3cnc4ccccc4n23)c1,x,3%,x,3%,-6%,0%
CCOC(=O)C(C)Sc1nc2c(c(=O)[nH]c(=O)n2C)n1Cc1ccc(Cl)cc1 (stereo not drawn),21µM*,0%,u,-14%,89µM*,-3%
COc1ccc(OC)c(NC(=O)CCCOc2cc(=O)n(C)c3ccccc23)c1,x,-1%,x,-6%,0%,-9%
Nc1cc(N)nc(SCC(=O)Nc2ccc(Br)cc2Cl)n1,11µM*,-7%,12%,-2%,-21%,-4%
CCCc1cc(=O)oc2cc(C)cc(OCC(=O)Nc3cccnc3)c12,1%,x,12%,x,3%,x
CCCc1cc(=O)n2c(C(=O)Nc3ccc(OCC)cc3)c(C(=O)Nc3ccc(C)cc3)sc2n1,x,-10%,x,-2%,8%,-13%
C(=N\Nc1nc(-c2ccccc2)cs1)/c1cccs1,30µM*,8%,8.9µM*,14µM*,19%,13µM*[quencher]
O=[N+]([O-])c1cccc(C(=S)N2CCN(c3ccc(F)cc3)CC2)c1,u,3%,28µM*,-11%,-18%,-30%
CC(=O)OCC1OC(n2cnc3c(Cl)nc(Cl)nc32)C(OC(C)=O)C1OC(C)=O (stereo not drawn),x,-7%,10%,u,2%,-9%
COc1ccc(CC(=O)Nc2ccc3nc(Nc4cccc(Cl)c4)cc(C)c3c2)cc1OC,x,u,x,u,5%,2.5µM*[quencher]
O=C(Cn1nc(-c2ccc(Cl)cc2)ccc1=O)NCc1ccccc1Cl,x,-6%,x,-6%,17%,-24%
CC(=O)NS(=O)(=O)c1ccc(NS(=O)(=O)c2ccc3ccccc3c2)cc1,-11%,x,10%,x,9%,x
O=C1NN(c2ccc(Br)cc2)C(=O)/C1=C\c1ccc(O)cc1O,30µM*,x,14%,x,-2%,x
CCCC(=O)Nc1nnc([C@H]2C[C@H](O)[C@@H](CO)O2)s1,-4%,x,x,x,x,x
O=C(c1cccs1)N(Cc1ccco1)Cc1cc2ccccc2[nH]c1=O,27µM*,-1%,-15%,-8%,-24%,-15%
COC(=O)c1[nH]c2cc(OC)ccc2c1NC(=O)CN1CCN(c2cccc(C)c2)C(C)C1 (stereo not drawn),1%,u,-7%,u,-1%,14µM*[quencher]
Cc1cc(S(=O)(=O)NCC(=O)O)ccc1F,21µM*,14%,9%,-7%,-17%,4%
O=C(NCc1ccccc1)c1cc2sccc2n1Cc1ccc(Cl)cc1,x,-9%,x,5%,-5%,-13%
CCNC(=S)Nc1c(C)n(C)n(-c2ccccc2)c1=O,1%,3%,-1%,-8%,-2%,-8%
CCOC(=O)C1=C(C)NC(C)=C(C(=O)OCC)C1c1ccc(OC)cc1,-7%,7%,5%,-8%,5%,-25%
CC(C)C(NC(=O)c1ccc(C(C)(C)C)cc1)C(=O)Nc1ccc(N2CCOCC2)cc1 (stereo not drawn),-5%,x,x,x,20%,x
O=C(COc1ccc(/C=C\[N+](=O)[O-])cc1)N1CCOCC1,u,-6%,40µM*,-17%,u,12%
CN(N)c1ccc2c(C(F)(F)F)cc(C(F)(F)F)nc2n1,24µM*,-5%,u,-11%,-12%,-2%
CCCCCCC1=Cc2cc(OC)c(OC)cc2C(CC(=O)/C=C/OC)O1 (stereo not drawn),x,1%[11.6 µM],-3%,-26%[11.5 µM],x,-12%[11.6 µM]
SMILES,PLK1 PBD inh,Tau fibril FP,Sfp inh,Tau fibril ThT,VDR inhibitor,Tau fluor cs
O=C(CSc1nc2ccccc2n1CCc1ccccc1)c1ccc(O)c(O)c1,u,-3%,50µM*,u,-20%,25µM*[quencher]
Clc1nc(Cl)nc(-c2cn(-c3ccccc3)c3ccccc23)n1,-11%,-2%,56µM*,-7%,-27%,-19%
O=C1[C@H]2[C@@H](c3ccccc3)N[C@]3(CCCN(CC4CCCCC4)C3=O)[C@H]2C(=O)N1Cc1ccccc1,-21%,x,x,x,x,x
CN(C)CCCNC(=O)c1ccc(/C=N/O)nc1,-12%,-2%[2.34 µM],9%,-16%,-10%,-10%
COc1ccc(NC(=O)Nc2nnc(N(C)C3CCCCC3)s2)c(OC)c1,x,3%,x,u,-4%,u
CCOC(=O)Nc1c(C(=O)OC)[nH]c2cc(OC)ccc12,-8%,11%,5%,-14%,-7%,-14%
Cc1cc(NS(=O)(=O)c2ccc(Nc3nc(-c4sc(N)nc4C)cs3)cc2)no1,30µM*,u,50µM*,20µM*,u,u
COC(=O)c1nc(N2CCN(S(=O)(=O)c3ccc(C)cc3)CC2)c2ccccc2n1,x,x,x,x,-21%,x
CN1C(=O)c2oc3ccc(Br)cc3c(=O)c2C1c1ccncc1 (stereo not drawn),x,3%,40µM*,-14%,x,9%
CCOc1ccc(NC(=O)CSc2nnc(-c3ccc(C)cc3)c(-c3ccc(C)cc3)n2)cc1,x,u,x,u,9%,-29%
O=[N+]([O-])CC(=Nc1ccc(Cl)cc1)N/N=C\c1oc(O)c2ccccc12,17µM*,0%,-13%,u,u,-25%
COc1ccc(CN(Cc2ccc(C(=O)O)cc2)C(=S)Nc2ccccc2F)cc1OC,-12%,-1%,50µM*,-2%,-16%,0%
O=C(O)c1cnc(-c2ccccc2)nc1Sc1cccc(Cl)c1,30µM*,-3%,-2%,u,-4%,-16%
Cc1ccc(S(=O)(=O)N2C3CC(c4ccccc4)N(S(=O)(=O)c4ccccc4Cl)CC3C(=O)C[C@H]2c2ccccc2)cc1 (stereo partly drawn),-7%,x,x,x,x,x
COc1cccc(N2CC(NC(=O)COc3ccc4ccccc4c3)CC2=O)c1 (stereo not drawn),x,-3%,x,u,1%,-17%
Cc1ccn2c(NCc3ccccc3)c(-c3cccs3)nc2c1,-7%,6%,-21%,u,2%,u
CCOc1ccc(-c2cn3c(n2)sc2cc(C(=O)NC(C)C45CC6CC(CC(C6)C4)C5)ccc23)cc1 (stereo not drawn),x,-1%,x,-12%,8%,-8%
O=C(COC(=O)Cn1nnc2ccccc21)Nc1ccccc1Br,30µM*,4%,-7%,-3%,u,-2%
Cc1cc(S(=O)(=O)Nc2cccc([N+](=O)[O-])c2)c(C)s1,-5%,x,16%,x,17%,x
CCc1ccc2[nH]c(=O)c(C(c3nnnn3CCOC)N3CCN(c4ccc(F)cc4)CC3)cc2c1 (stereo not drawn),-11%,11%,18µM*,u,-8%,-22%
O=S1(=O)CC(N2CCC(Cc3ccccc3)CC2)CN1CCc1ccccc1 (stereo not drawn),-9%,x,x,x,x,x
COc1cc(-c2nc(S(=O)(=O)c3ccc(Cl)cc3)c(N3CCOCC3)o2)cc(OC)c1OC,-4%,4%,19%,-11%,-17%,1%
